The results in this text go back to PubChem BioAssay.

For assay [1], the system named is TRPC4 beta (transient receptor potential cation channel C4), mouse. The assay is described as follows: TRPC4 cation channel opening, retest – cell-based, Fluo4 calcium, HEK293 TRPC4beta/mu-opioid, duplicates, 10 µM, confirmation (AID 2426;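 active = fluorescence ratio normalized to control raised more than 50% in primary screen plus both repeat runs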). The conditions noted are these: Fluo4 calcium fluorescence, at 10 µM; active compounds read high.
Assay [2] concerns transient receptor potential cation channel C4 beta (TRPC4), mouse. In words: TRPC4 cation channel opening, second retest – cell-based, second round, Fluo4, HEK293 TRPC4beta/mu-opioid, 1 µM, confirmation (AID 2461;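 active = primary screen active and over 50% activation in each of two duplicate runs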). The conditions noted are these: Fluo4 calcium fluorescence, at 1 µM; active compounds read high.
For assay [3], the system named is TRPC4 (transient receptor potential cation channel C4 beta), mouse. In words: potentiation of DAMGO EC20 TRPC4 response – cell-based, second round, Fluo-4, HEK293 TRPC4beta/mu-opioid, 1 µM, confirmation (AID 2554). The conditions noted are these: DAMGO EC20, Fluo-4 calcium flux, at 1 µM; active compounds read high.
In assay [4] the test system is TRPC4 beta (transient receptor potential cation channel C4), mouse. The assay is described as follows: potentiation of DAMGO EC20 TRPC4 response – cell-based, Fluo-4, HEK293 TRPC4beta/mu-opioid, confirmation (AID 2555;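 active = primary screen hit whose calcium fluorescence ratio, in both repeats, exceeds the weak agonist control mean by 3 SD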). The conditions noted are these: DAMGO EC20, Fluo-4 calcium flux, at 10 µM; active compounds read high. For orientation: Calcium assays in cells follow changes in intracellular calcium, usually with a dye or a luminescent sensor.

Assay [5] deals with Short transient receptor potential channel 4 (Mus musculus) (UniProt Q9QUQ5). The assay is described as follows: blockers of DAMGO-evoked TRPC4 calcium flux – cell-based, Fluo4, HEK293 TRPC4beta/mu-opioid, confirmation (AID 2636;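 active = calcium signal cut by more than 3 SD below the full-agonist control yet still positive, in both repeats and the earlier primary screen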). The conditions noted are these: at 10 µM; active compounds read high.
Chain of Short transient receptor potential channel 4 (Mus musculus) (Q9QUQ5 whole entry, looked up): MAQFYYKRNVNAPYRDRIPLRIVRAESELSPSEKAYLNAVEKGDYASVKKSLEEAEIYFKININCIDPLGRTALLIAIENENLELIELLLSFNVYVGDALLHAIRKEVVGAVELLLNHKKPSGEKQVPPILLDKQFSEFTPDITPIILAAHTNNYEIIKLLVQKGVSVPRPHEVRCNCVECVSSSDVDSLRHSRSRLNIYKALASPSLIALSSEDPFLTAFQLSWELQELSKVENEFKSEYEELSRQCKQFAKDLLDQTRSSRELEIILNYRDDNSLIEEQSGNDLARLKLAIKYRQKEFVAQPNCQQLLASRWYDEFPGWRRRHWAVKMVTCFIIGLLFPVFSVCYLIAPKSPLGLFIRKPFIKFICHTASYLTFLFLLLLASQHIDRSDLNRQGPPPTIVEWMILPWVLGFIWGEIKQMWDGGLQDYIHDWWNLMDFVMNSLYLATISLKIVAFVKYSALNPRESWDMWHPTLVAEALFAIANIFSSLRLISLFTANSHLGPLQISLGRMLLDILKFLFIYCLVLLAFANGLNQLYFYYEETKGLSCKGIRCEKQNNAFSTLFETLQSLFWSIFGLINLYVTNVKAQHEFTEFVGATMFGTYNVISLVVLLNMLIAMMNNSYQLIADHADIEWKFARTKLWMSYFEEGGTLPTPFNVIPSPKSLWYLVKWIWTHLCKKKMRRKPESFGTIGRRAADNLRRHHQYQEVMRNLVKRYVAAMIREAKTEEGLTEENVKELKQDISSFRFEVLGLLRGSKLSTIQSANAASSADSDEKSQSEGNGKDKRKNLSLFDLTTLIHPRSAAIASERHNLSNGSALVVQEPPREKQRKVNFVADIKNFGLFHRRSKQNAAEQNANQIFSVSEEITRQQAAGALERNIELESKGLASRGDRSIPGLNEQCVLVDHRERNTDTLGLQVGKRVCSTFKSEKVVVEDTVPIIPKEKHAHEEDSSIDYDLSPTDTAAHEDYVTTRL
The target is the same in assay [6]. The assay is described as follows: blockers of DAMGO-evoked TRPC4 calcium flux – cell-based, second round, Fluo4, HEK293 TRPC4beta/mu-opioid, 1 µM, confirmation (AID 2637;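 active = calcium signal ratio cut to more than 3 SD under the fully stimulated control mean yet still positive, in both repeats and the primary screen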;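 as to inhibition: percent of integrated ratio relative to wells lacking test compound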). The conditions noted are these: at 1 µM; active compounds read high.
The target is the same in assay [7]. The assay is described as follows: calcium entry via TRPC4 opening agents – cell-based, HEK293 TRPC4/mu-opioid, Fluo-4 calcium, dose response (AID 434937;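 active = primary screen activator hit with a dose response curve and TRPC4 channel activation at any tested dose; inactive = no activation, no dose response, or not a primary hit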).
Assay [8] has the same target. In words: potentiation of DAMGO-evoked TRPC4 calcium signal – cell-based, HEK293 TRPC4/mu-opioid, Fluo-4 calcium, EC20 DAMGO, dose response (AID 434941;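 active = earlier screen potentiator hit that boosts the TRPC4 ion channel at some dose, with a dose response; inactive = no potentiation, no dose response, or not a prior hit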;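 also: calcium entry triggered by an EC20 dose of DAMGO at the co-expressed mu-opioid receptor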).
Assay [9] deals with Short transient receptor potential channel 6 (Mus musculus) (UniProt Q61143). The assay is described as follows: TRPC6 blockade by TRPC4 inhibitor hits – cell-based, HEK293, membrane potential dye, duplicate, selectivity assay for TRPC4 inhibitor project, confirmation (AID 434948;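 active = active in primary screen and both duplicates, each dropping signal beyond three positive-control SD with fluorescence still positive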). The conditions noted are these: HEK293 TRPC6, membrane potential dye fluorescence, at 10 µM, stimulated with maximal-effect acetylcholine; active compounds read high.
Chain of Short transient receptor potential channel 6 (Mus musculus) (Q61143 whole entry, looked up): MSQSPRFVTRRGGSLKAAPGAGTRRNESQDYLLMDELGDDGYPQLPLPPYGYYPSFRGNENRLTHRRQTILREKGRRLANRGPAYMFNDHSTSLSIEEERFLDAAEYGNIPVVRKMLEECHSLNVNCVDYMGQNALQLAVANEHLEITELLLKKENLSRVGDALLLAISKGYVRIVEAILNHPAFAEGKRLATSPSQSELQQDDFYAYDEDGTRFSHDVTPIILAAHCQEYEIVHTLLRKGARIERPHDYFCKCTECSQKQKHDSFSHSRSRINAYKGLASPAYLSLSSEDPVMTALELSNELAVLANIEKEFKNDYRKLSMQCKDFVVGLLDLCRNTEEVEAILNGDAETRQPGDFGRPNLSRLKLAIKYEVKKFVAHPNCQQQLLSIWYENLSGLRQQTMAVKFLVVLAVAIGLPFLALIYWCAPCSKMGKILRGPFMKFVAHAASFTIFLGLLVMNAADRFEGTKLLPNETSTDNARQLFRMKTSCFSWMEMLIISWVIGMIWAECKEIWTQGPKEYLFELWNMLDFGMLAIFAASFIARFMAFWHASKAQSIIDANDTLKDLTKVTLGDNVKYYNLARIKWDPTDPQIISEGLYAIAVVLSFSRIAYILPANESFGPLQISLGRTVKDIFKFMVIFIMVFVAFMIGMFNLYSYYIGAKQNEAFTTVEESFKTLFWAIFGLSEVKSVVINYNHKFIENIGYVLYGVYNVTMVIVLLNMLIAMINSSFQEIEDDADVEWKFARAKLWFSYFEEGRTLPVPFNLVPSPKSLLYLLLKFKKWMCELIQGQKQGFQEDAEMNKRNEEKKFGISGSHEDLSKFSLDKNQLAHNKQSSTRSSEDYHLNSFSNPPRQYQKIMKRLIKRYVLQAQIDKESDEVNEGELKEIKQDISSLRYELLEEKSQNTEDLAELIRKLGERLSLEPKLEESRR

Assay [10] has the same target. In words: TRPC6 opening by TRPC4 activator hits – cell-based, HEK293, membrane potential dye, duplicate, selectivity assay for TRPC4 activator project, confirmation (AID 434950;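 active = membrane potential signal rise above negative control mean plus 3 SD in both duplicates, also active in the earlier TRPC4 screen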). The conditions noted are these: HEK293 TRPC6, membrane potential fluorescence, at 10 µM; activation: active compounds read high; outcome: activation.
Assay [11] has the same target. The assay is described as follows: positive modulators of mouse TRPC6 channel – HEK293 cells, membrane potential dye, duplicate, selectivity assay for TRPC4 potentiator project, confirmation (AID 434952;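 active = compound raising the membrane signal above positive-control mean plus 3 SD in both repeats, and a primary screen hit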). The conditions noted are these: HEK293 TRPC6, membrane potential dye fluorescence, at 10 µM, maximal acetylcholine added after compound; active compounds read high.
For assay [12], the target named is Short transient receptor potential channel 4 (Mus musculus) (UniProt Q9QUQ5). The assay is described as follows: calcium flux activators in TRPC4/5HT1a cells, counter-screen for TRPC4 activator project, cell-based, second counter screen, HEK293 TRPC4/5HT1a, Fluo-4 (AID 434977;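 active = calcium signal rise above buffer-control mean plus 5 SD in both duplicates, and also a hit in the primary screen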). The conditions noted are these: Fluo-4 calcium flux, at 10 µM; active compounds read high.
Assay [13] can be described thus: serotonin-gated TRPC4 signal block – cell-based, second counter screen, HEK293 TRPC4/5HT1a, Fluo-4, counter-screen for TRPC4 inhibitor project, confirmation (AID 434978;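 active = primary screen active whose calcium signal fell more than 3 SD beyond the full-serotonin control mean in both duplicate plates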;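 as to outcome: serotonin given first at submaximal then at maximal dose after compound preincubation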). The conditions noted are these: Fluo-4 calcium flux, at 10 µM, serotonin added to trigger calcium flux; active compounds read high.
Assay [14] relates to TRPC4 (mouse), co-expressed with 5HT1a in HEK293. The assay is described as follows: enhancement of serotonin-evoked TRPC4 response – cell-based, second counter screen, HEK293 TRPC4/5HT1a, Fluo-4, counter-screen for TRPC4 potentiator project, confirmation (AID 434979;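 active = signal rise over 3 SD above mean of control wells given weak agonist, in both repeats and first screen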). The conditions noted are these: Fluo-4 calcium flux, at 10 µM, serotonin added at its EC20 dose; active compounds read high.

Assay [15] is described as follows: nonspecific calcium rise without TRPC4 – cell-based, HEK293 mu-opioid receptor line, counter-screen for TRPC4 activator project, confirmation (AID 449723;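 active = hit in primary screen, with calcium signal over 5 SD above buffer well mean in both duplicates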;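 also: counter screen cells carry the mu-opioid receptor alone and lack TRPC4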). The conditions noted are these: HEK293 mu-opioid cells, Fluo-4 calcium fluorescence, at 10 µM; active compounds read high.
Assay [16] in a line: nonspecific potentiation of DAMGO calcium response – cell-based, HEK293 mu-opioid receptor line, counter-screen for TRPC4 allosteric potentiator project, confirmation (AID 449724;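 active = calcium signal rise more than 3 SD above the low-dose agonist control mean, in both duplicate plates and the primary screen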;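 also: HEK293 cells carrying mu-opioid receptor only with no TRPC4 channel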). The conditions noted are these: HEK293 mu-opioid receptor cells, Fluo-4 calcium flux, at 10 µM, compound added before EC20 DAMGO stimulus; active compounds read high. On the technique in general: The purpose of a counterscreen is to sort out artefacts and off-target activity.

For some assays here: Potency and affinity values are given separately. Calls of active or inactive are those of the source.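 The calls were made as follows, unless noted: active = primary screen hit whose fluorescence ratio, in both repeats, exceeds the weak agonist control mean by 3 SD; inactive = the rest.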

`CCc1cccc(OCC(=O)Nc2ccc(C(=O)O)cc2NC(=O)COc2cccc(CC)c2)c1`: the outcome in assay [1], in assay [2], in assay [3], in assay [4], in assay [6] and in assay [7] was inactive. In addition, the result in assay [8], in assay [9], in assay [10], in [11], in assay [12] and in [14] was inactive. In addition, the outcome in [15] and in assay [16] was inactive. For the same compound, the results for the inhibition in [5] and in assay [13] were 93% (active) and 40.9% (active), respectively.
For the compound `CCOC(=O)C1(Cc2cccc(OC)c2)CCN(Cc2ccc(OC)c(O)c2)CC1`, the result in [1], in [2], in assay [3], in [4], in assay [5] and in assay [6] was inactive. Further, the result in assay [7], in assay [8], in assay [9], in assay [10], in assay [11] and in [12] was inactive. Moreover, the result in assay [13], in [14], in assay [15] and in assay [16] was inactive.
As for `CCCN1CN(Cc2ccco2)c2nc3ccccc3n2C1`, the outcome in assay [1], in assay [2], in [3], in [4], in assay [7] and in assay [8] was inactive. The result in assay [9], in [10], in assay [11], in assay [12], in assay [14] and in assay [15] was inactive. For the same compound, in [16], the result was inactive. The inhibition (as a rule, how much of the control response was suppressed) in assay [5] is 96% (active); in assay [6], 53% (active); in assay [13] it was 25% (active).
Take `Oc1ccc(CN2CCCCC2)nc1-c1ccccc1`: the outcome in assay [1], in assay [2], in assay [3], in assay [4], in assay [7] and in [8] was inactive. For the same compound, the result in assay [9], in [10], in [11], in assay [12], in assay [14] and in [15] was inactive. Moreover, in [16], the outcome was inactive. The inhibition in assay [5] is 92% (active); in assay [6], 43% (active); in assay [13], 31.7% (active).
As for `CN(C)c1ccc(NC(=O)CN2C3CCCC2CC(NC(=O)c2ccccc2)C3)cc1` (centres undefined), the outcome in assay [1], in assay [2], in assay [3], in [4], in [6] and in [7] was inactive. Also, the outcome in assay [8], in [9], in [10], in [11], in [12] and in [13] was inactive. The result in assay [14], in assay [15] and in assay [16] was inactive. Besides, the inhibition in [5] was 71% (active).
Consider `CCN(CC)CCn1c2ccccc2c2cnc(N)c(C#N)c21`, for which the outcome in [1], in assay [2], in assay [3], in [4], in assay [6] and in [7] was inactive. Besides, the outcome in [8], in assay [9], in assay [10], in assay [11], in assay [12] and in [14] was inactive. Further, the outcome in assay [15] and in assay [16] was inactive. In addition, the inhibition in [5] is 82% (active); in assay [13], 32.9% (active).
With `CCc1c(C(=O)N2CCCN(C)CC2)csc1C`, the outcome in [1], in assay [2], in assay [3], in assay [4], in assay [7] and in assay [8] was inactive. Besides, the compound was called inactive in assay [9], in assay [10], in assay [11], in [12], in assay [13] and in assay [14]. For the same compound, the outcome in assay [15] and in assay [16] was inactive. For the same compound, the inhibition in assay [5] was 63% (active); in [6], 44% (active).
On to `CCOCCCNCc1cc(Br)ccc1OCc1ccccc1`, for which the result in [1], in [2], in assay [3], in [4], in [7] and in assay [8] was inactive. The compound was classed as inactive in assay [10], in assay [11], in [12], in assay [14], in [15] and in assay [16]. Moreover, the inhibition in [5] is 94% (active); in assay [6], 49% (active); in assay [9], 28% (active); in assay [13], 16.2% (active).
Consider `OCC1(CCc2ccccc2)CCN(Cc2cc(Cl)ccc2O)CC1`, for which the result in assay [1], in assay [2], in [3], in [4], in assay [6] and in assay [7] was inactive. Besides, the outcome in [8], in [9], in assay [10], in assay [11], in assay [12] and in assay [13] was inactive. Besides, the result in assay [14], in assay [15] and in assay [16] was inactive. Besides, the inhibition in assay [5] is 79% (active).
For the compound `CCCCc1nc(SCCOC)c2c(=O)n(C)c(=O)n(C)c2n1`, the outcome in assay [1], in assay [2], in assay [3], in [4], in assay [6] and in assay [7] was inactive. Besides, the outcome in assay [8], in assay [9], in [10], in assay [11], in assay [12] and in assay [14] was inactive. In addition, the outcome in assay [15] and in [16] was inactive. The inhibition was 88% (active) in assay [5] and 12.3% (active) in assay [13].
In the case of `Cc1c(N)c(C(C)(C)C)cc(C(C)(C)C)c1[N+](=O)[O-]`, the result in assay [1], in [2], in assay [3], in assay [4], in assay [6] and in assay [7] was inactive. The result in assay [8], in assay [9], in assay [10], in assay [11], in assay [12] and in assay [14] was inactive. The outcome in assay [15] and in [16] was inactive. Moreover, the results for the inhibition in assay [5] and in assay [13] were 92% (active) and 29.4% (active), respectively.
Regarding `CCOc1cc(CNCCCN2CCOCC2)cc(Br)c1OCc1ccccc1Cl`, the result in assay [1], in assay [2], in assay [3], in [4], in assay [6] and in [7] was inactive. Also, the outcome in assay [8], in assay [9], in assay [10], in [11], in [12] and in assay [13] was inactive. Further, the result in assay [14], in [15] and in assay [16] was inactive. Moreover, the inhibition in assay [5] was 77% (active).
Regarding `CCCN1C2=NCCN2c2cc(C)c(C)cc21`, the result in [1], in assay [2], in assay [3], in [4], in [7] and in assay [8] was inactive. In addition, the compound was called inactive in assay [10], in [11], in [12], in [14], in [15] and in assay [16]. The inhibition in assay [5] is 91% (active); in assay [6], 48% (active); in [9], 40.5% (active); in assay [13], 25.6% (active).
With `c1ccn2cc(C34CC5CC(CC(C5)C3)C4)nc2c1`, the outcome in [1], in assay [2], in [3], in assay [4], in [6] and in assay [7] was inactive. For the same compound, the outcome in [8], in assay [9], in [10], in assay [11], in [12] and in assay [14] was inactive. Also, the result in [15] and in [16] was inactive. Also, the results for the inhibition in assay [5] and in assay [13] were 69% (active) and 41.3% (active), respectively.
